log2 fold change data for 33 targets are collected here from the supplement of paper PMC10849652.

About 8,800 targets were measured; listed, in parts, are those with a hit and a random draw of the rest. About 0.5% of all pairs of compound and target were hits.

UniProt P47736, sequence (P47736 whole entry, looked up): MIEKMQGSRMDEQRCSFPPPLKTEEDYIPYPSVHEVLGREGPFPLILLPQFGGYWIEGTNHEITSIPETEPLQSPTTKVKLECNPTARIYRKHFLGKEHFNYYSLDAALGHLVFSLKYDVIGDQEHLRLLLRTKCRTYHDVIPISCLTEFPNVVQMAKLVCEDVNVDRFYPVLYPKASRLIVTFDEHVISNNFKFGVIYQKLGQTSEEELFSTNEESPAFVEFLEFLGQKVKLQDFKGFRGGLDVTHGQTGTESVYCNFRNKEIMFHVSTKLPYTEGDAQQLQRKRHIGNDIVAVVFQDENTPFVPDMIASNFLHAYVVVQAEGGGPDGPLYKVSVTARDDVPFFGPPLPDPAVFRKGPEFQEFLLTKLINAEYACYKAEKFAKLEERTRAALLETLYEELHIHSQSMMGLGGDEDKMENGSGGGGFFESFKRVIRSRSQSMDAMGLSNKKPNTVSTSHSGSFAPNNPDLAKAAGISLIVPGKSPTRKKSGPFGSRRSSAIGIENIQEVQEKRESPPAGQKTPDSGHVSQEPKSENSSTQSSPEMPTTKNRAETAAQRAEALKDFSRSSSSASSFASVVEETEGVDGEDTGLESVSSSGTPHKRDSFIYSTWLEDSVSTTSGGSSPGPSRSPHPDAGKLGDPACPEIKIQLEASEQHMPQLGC
UniProt Q9UPW6, sequence (Q9UPW6 whole entry, looked up): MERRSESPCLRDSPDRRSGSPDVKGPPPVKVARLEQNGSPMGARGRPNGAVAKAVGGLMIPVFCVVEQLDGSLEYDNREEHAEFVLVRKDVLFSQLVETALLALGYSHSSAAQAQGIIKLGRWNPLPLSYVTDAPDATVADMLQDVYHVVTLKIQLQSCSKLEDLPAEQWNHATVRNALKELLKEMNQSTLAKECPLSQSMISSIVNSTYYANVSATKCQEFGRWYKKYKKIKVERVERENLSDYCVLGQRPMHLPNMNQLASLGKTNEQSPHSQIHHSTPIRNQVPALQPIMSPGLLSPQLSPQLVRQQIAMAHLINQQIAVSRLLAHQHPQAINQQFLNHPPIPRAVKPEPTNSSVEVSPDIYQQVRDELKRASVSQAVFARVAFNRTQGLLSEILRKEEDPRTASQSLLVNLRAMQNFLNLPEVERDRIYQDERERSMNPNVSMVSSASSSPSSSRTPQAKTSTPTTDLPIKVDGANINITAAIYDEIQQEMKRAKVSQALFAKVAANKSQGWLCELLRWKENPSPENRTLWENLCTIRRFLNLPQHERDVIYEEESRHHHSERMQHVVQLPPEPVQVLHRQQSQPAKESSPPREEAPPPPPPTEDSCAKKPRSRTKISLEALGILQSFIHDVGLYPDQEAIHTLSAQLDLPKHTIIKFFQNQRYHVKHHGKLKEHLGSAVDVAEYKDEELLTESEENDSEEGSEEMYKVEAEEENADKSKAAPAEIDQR
UniProt Q6UVJ0, sequence (Q6UVJ0 whole entry, looked up): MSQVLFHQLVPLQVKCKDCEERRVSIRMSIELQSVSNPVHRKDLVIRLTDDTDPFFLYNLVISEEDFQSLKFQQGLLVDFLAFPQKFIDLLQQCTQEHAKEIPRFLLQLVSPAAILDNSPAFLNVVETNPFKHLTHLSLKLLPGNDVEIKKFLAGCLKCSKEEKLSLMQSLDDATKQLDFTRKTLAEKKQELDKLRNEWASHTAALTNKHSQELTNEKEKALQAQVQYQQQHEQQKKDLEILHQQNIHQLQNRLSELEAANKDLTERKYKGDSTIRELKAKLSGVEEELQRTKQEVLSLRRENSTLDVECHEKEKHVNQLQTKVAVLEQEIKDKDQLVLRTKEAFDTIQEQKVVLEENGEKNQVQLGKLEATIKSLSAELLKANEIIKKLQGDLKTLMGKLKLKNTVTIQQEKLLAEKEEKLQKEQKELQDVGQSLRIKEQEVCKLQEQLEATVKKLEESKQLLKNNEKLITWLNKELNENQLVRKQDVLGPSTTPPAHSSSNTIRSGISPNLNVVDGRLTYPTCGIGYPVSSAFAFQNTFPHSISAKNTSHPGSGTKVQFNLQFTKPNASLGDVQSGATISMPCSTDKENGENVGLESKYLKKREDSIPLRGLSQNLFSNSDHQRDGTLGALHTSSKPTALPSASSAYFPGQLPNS
UniProt Q00765, sequence (Q00765 whole entry, looked up): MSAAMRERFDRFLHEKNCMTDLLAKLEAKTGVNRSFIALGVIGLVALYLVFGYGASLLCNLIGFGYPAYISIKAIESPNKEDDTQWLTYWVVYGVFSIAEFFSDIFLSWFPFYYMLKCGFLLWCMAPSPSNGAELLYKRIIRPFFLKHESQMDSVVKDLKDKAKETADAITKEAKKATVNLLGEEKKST
UniProt Q99708, sequence (Q99708 whole entry, looked up): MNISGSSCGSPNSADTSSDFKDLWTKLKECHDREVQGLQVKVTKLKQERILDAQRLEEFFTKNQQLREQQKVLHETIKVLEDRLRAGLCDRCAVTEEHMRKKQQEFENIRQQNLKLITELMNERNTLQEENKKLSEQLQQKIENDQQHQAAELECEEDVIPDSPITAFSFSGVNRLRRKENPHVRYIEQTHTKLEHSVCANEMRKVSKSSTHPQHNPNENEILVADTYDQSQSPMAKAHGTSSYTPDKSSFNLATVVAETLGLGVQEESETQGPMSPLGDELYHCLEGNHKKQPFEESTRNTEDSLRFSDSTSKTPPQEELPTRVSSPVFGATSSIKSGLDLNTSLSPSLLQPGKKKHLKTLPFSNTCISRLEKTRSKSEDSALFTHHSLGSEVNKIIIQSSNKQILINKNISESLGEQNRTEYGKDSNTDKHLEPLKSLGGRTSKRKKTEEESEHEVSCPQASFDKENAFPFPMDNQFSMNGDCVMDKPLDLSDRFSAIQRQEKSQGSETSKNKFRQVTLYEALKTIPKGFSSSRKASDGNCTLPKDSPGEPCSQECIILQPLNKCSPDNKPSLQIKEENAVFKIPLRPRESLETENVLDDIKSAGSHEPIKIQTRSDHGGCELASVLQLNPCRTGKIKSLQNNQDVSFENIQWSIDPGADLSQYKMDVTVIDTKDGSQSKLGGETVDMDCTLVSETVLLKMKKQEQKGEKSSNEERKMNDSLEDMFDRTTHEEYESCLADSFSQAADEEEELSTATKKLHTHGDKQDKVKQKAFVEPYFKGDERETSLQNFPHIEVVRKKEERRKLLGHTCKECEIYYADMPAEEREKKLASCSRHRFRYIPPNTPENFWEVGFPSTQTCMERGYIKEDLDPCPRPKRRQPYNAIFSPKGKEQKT
UniProt O15541, sequence (O15541 whole entry, looked up): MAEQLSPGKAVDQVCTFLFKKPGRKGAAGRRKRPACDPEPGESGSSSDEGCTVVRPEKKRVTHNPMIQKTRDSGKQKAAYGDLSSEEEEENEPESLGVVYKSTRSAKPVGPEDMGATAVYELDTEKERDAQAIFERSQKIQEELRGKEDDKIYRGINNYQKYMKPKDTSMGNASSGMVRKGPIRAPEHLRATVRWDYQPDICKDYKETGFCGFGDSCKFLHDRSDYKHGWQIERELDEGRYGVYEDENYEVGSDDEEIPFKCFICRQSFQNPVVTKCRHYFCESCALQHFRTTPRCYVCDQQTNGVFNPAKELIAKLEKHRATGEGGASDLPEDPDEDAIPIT
UniProt P38159, sequence (P38159 whole entry, looked up): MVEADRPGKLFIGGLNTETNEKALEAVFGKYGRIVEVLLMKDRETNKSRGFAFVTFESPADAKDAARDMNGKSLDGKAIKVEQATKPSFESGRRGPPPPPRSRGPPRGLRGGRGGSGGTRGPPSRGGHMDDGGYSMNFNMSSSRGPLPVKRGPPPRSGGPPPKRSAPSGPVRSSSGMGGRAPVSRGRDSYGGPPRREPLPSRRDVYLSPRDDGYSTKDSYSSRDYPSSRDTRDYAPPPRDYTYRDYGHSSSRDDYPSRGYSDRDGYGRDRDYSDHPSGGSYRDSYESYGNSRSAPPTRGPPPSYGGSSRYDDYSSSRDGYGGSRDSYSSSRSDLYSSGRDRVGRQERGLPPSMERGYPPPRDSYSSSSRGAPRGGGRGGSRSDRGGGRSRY
UniProt Q9NR31, sequence (Q9NR31 whole entry, looked up): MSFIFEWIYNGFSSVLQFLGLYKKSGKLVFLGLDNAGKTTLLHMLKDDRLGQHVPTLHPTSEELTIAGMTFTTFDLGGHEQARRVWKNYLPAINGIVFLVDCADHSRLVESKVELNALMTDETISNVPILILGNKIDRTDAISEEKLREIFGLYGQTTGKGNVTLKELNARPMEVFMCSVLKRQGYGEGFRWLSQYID
UniProt Q05823, sequence (Q05823 whole entry, looked up): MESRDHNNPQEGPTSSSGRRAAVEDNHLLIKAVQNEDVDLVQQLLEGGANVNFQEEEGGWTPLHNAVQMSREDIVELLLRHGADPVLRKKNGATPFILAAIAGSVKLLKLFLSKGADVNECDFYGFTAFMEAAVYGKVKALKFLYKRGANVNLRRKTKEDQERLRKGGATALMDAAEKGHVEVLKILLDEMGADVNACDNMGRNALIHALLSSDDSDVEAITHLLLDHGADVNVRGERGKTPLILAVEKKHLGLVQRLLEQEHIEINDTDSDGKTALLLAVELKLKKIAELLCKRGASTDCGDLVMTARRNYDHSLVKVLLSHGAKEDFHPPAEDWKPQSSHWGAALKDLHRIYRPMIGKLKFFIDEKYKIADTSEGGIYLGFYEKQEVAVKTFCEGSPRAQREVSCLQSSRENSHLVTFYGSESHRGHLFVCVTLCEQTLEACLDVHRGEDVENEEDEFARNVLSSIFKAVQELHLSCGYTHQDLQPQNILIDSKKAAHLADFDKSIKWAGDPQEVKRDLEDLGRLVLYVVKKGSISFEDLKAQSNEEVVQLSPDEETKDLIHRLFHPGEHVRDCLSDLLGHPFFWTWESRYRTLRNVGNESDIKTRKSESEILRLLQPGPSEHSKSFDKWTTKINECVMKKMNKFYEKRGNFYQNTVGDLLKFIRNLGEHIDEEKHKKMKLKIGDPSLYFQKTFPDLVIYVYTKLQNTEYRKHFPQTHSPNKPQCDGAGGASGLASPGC
UniProt P31949, sequence (P31949 whole entry, looked up): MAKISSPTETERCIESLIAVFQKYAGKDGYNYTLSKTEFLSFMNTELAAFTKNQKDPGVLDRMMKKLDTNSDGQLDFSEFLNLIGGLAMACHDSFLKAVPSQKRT

Compound in the first test: NC(=O)Nc1cc(-c2cccc(F)c2)sc1C(=O)N[C@H]1CCCNC1
The experiment in a line: log2 fold change, soluble protein after heating vs DMSO (PISA); higher = thermal stabilisation; K562 lysate, 10 uM; active = over 0.2 and 3.5 SD of the protein, either way, in both replicates (recomputed). The method, boiled down:
(§1)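 To prepare the extract, K562 pellets were dounce-homogenised in PBS pH 7.4 with 1 mM MgCl2, giving crude material at 1 mg/mL protein. This was treated with 10 μM compound for 30 min, then heated in aliquots for 3 min over 48°C-58°C before pooling and addition of NP-40 to 0.5% at 4°C. Centrifugation at 21,000xg for 90 min left soluble protein in the supernatant, which TMTpro 16plex LC-MS/MS quantified with equalised channel sums. Results are log-two fold changes in thermal stability compared with solvent controls, from duplicates.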
As for RTN4IP1 (UniProt Q8WWV3), the log2 fold change was -0.055 (inactive).

For the target SATB2 (UniProt Q9UPW6), the log2 fold change is 0.018 (inactive).

Regarding RRAGA (UniProt Q7L523), the log2 fold change is 0.082 (inactive).

Consider RFC2 (UniProt P35250), for which the log2 fold change was 0.036 (inactive).

As to SASS6 (UniProt Q6UVJ0), the log2 fold change was 0.03 (inactive).

Consider SEC16A isoform 5 (UniProt O15027), for which the log2 fold change was 0.032 (inactive).

In the case of SEH1L isoform 1 (UniProt Q96EE3), the log2 fold change is 0 (inactive).

On to RECQL5 (UniProt O94762), for which the log2 fold change is 0.034 (inactive).

In the case of SAR1A (UniProt Q9NR31), the log2 fold change is -0.055 (inactive).

Consider RAP1GAP isoform 4 (UniProt P47736), for which the log2 fold change was 0.029 (inactive).

Take RNASEL (UniProt Q05823): the log2 fold change is 0.042 (inactive).

Consider RIOK3 (UniProt O14730), for which the log2 fold change is 0.01 (inactive).

Regarding RRM1 (UniProt P23921), the log2 fold change is 0.016 (inactive).

Take RBBP8 isoform 2 (UniProt Q99708): the log2 fold change was 0.033 (inactive).

Consider REEP5 (UniProt Q00765), for which the log2 fold change is -0.024 (inactive).

Regarding RAB21 (UniProt Q9UL25), the log2 fold change is 0.019 (inactive).

For RDH14 (UniProt Q9HBH5), the log2 fold change is -0.011 (inactive).

SDHA (UniProt P31040): the log2 fold change is -0.037 (inactive).

Regarding RABL3 (UniProt Q5HYI8), the log2 fold change is 0.084 (inactive).

Take RBMX (UniProt P38159): the log2 fold change was 0.014 (inactive).

As to RNASEH2B (UniProt Q5TBB1), the log2 fold change was 0.037 (inactive).

With RAC2 (UniProt P15153), the log2 fold change is 0.001 (inactive).

For the target RPS6KA3 (UniProt P51812), the log2 fold change is 0.133 (inactive).

In the case of RNF113A (UniProt O15541), the log2 fold change was -0.068 (inactive).

Consider RCOR1 (UniProt Q9UKL0), for which the log2 fold change was 0.043 (inactive).

For RBM4 (UniProt Q9BWF3), the log2 fold change was 0.034 (inactive).

For SBF1 isoform 4 (UniProt O95248), the log2 fold change is 0.12 (inactive).

Regarding RBSN (UniProt Q9H1K0), the log2 fold change is 0.05 (inactive).

Regarding RAPGEF2, A0A2R8YGD3, the log2 fold change is 0.054 (inactive).

Regarding RBBP7 (UniProt Q16576), the log2 fold change was 0.04 (inactive).

With S100A11 (UniProt P31949), the log2 fold change is -0.033 (inactive).

In the case of RPN2 (UniProt P04844), the log2 fold change was -0.001 (inactive).

With RXRB isoform 3 (UniProt P28702), the log2 fold change is 0.032 (inactive).

Compound in another test: NC(=O)c1cnc(N[C@@H]2CCCC[C@@H]2N)nc1Nc1cccc(-n2nccn2)c1
Described as above. The essentials:
as §1
On to RTN4IP1 (UniProt Q8WWV3), for which the log2 fold change is -0.012 (inactive).

As for SATB2 (UniProt Q9UPW6), the log2 fold change is 0.031 (inactive).

With RRAGA (UniProt Q7L523), the log2 fold change is 0.033 (inactive).

Consider RFC2 (UniProt P35250), for which the log2 fold change is 0.014 (inactive).

For SASS6 (UniProt Q6UVJ0), the log2 fold change is 0.044 (inactive).

In the case of SEC16A isoform 5 (UniProt O15027), the log2 fold change is 0.004 (inactive).

Regarding SEH1L isoform 1 (UniProt Q96EE3), the log2 fold change is 0.003 (inactive).

Consider RECQL5 (UniProt O94762), for which the log2 fold change is 0.343 (inactive).

On to SAR1A (UniProt Q9NR31), for which the log2 fold change was -0.154 (inactive).

Turning to RAP1GAP isoform 4 (UniProt P47736), the log2 fold change was -0.021 (inactive).

On to RNASEL (UniProt Q05823), for which the log2 fold change was 0.026 (inactive).

For RIOK3 (UniProt O14730), the log2 fold change was 0.009 (inactive).

In the case of RRM1 (UniProt P23921), the log2 fold change was -0.002 (inactive).

Consider RBBP8 isoform 2 (UniProt Q99708), for which the log2 fold change is 0.035 (inactive).

Turning to REEP5 (UniProt Q00765), the log2 fold change was 0 (inactive).

As to RAB21 (UniProt Q9UL25), the log2 fold change was -0.017 (inactive).

In the case of RDH14 (UniProt Q9HBH5), the log2 fold change was -0.077 (inactive).

Take SDHA (UniProt P31040): the log2 fold change was -0.013 (inactive).

For the target RABL3 (UniProt Q5HYI8), the log2 fold change was -0.003 (inactive).

Regarding RBMX (UniProt P38159), the log2 fold change is 0.033 (inactive).

For RNASEH2B (UniProt Q5TBB1), the log2 fold change was 0.004 (inactive).

On to RAC2 (UniProt P15153), for which the log2 fold change was 0.04 (inactive).

As to RPS6KA3 (UniProt P51812), the log2 fold change is 0.09 (inactive).

For RNF113A (UniProt O15541), the log2 fold change is -0.005 (inactive).

On to RCOR1 (UniProt Q9UKL0), for which the log2 fold change was -0.015 (inactive).

In the case of RBM4 (UniProt Q9BWF3), the log2 fold change is 0.046 (inactive).

For SBF1 isoform 4 (UniProt O95248), the log2 fold change was 0.039 (inactive).

For the target RBSN (UniProt Q9H1K0), the log2 fold change was 0.039 (inactive).

For RAPGEF2, A0A2R8YGD3, the log2 fold change is -0.02 (inactive).

As for RBBP7 (UniProt Q16576), the log2 fold change is -0.003 (inactive).

On to S100A11 (UniProt P31949), for which the log2 fold change was 0 (inactive).

On to RPN2 (UniProt P04844), for which the log2 fold change was 0.011 (inactive).

As for RXRB isoform 3 (UniProt P28702), the log2 fold change is -0.031 (inactive).

Compound in the next test: NC1(c2ccc(-c3nc4ccn5c(=O)[nH]nc5c4cc3-c3ccccc3)cc2)CCC1
The test is described as above. The method, boiled down: as §1
In the case of RTN4IP1 (UniProt Q8WWV3), the log2 fold change is 0.148 (inactive).

Regarding SATB2 (UniProt Q9UPW6), the log2 fold change was 0 (inactive).

On to RRAGA (UniProt Q7L523), for which the log2 fold change was -0.04 (inactive).

Turning to RFC2 (UniProt P35250), the log2 fold change is -0.05 (inactive).

On to SASS6 (UniProt Q6UVJ0), for which the log2 fold change was 0.003 (inactive).

As for SEC16A isoform 5 (UniProt O15027), the log2 fold change is -0.011 (inactive).

Take SEH1L isoform 1 (UniProt Q96EE3): the log2 fold change was -0.028 (inactive).

As for RECQL5 (UniProt O94762), the log2 fold change is 0.049 (inactive).

In the case of SAR1A (UniProt Q9NR31), the log2 fold change was -0.045 (inactive).

Regarding RAP1GAP isoform 4 (UniProt P47736), the log2 fold change was -0.034 (inactive).

Consider RNASEL (UniProt Q05823), for which the log2 fold change is -0.064 (inactive).

On to RIOK3 (UniProt O14730), for which the log2 fold change was 0.014 (inactive).

On to RRM1 (UniProt P23921), for which the log2 fold change was -0.038 (inactive).

As for RBBP8 isoform 2 (UniProt Q99708), the log2 fold change is -0.026 (inactive).

For REEP5 (UniProt Q00765), the log2 fold change is -0.023 (inactive).

Take RAB21 (UniProt Q9UL25): the log2 fold change was -0.007 (inactive).

With RDH14 (UniProt Q9HBH5), the log2 fold change was 0.048 (inactive).

Turning to SDHA (UniProt P31040), the log2 fold change is 0.007 (inactive).

As for RABL3 (UniProt Q5HYI8), the log2 fold change was 0.267 (inactive).

On to RBMX (UniProt P38159), for which the log2 fold change is -0.021 (inactive).

Regarding RNASEH2B (UniProt Q5TBB1), the log2 fold change is -0.015 (inactive).

As for RAC2 (UniProt P15153), the log2 fold change was 0.017 (inactive).

RPS6KA3 (UniProt P51812): the log2 fold change was 0.005 (inactive).

For the target RNF113A (UniProt O15541), the log2 fold change was -0.002 (inactive).

Consider RCOR1 (UniProt Q9UKL0), for which the log2 fold change is 0.099 (inactive).

In the case of RBM4 (UniProt Q9BWF3), the log2 fold change was 0.029 (inactive).

Regarding SBF1 isoform 4 (UniProt O95248), the log2 fold change was 0.091 (inactive).

In the case of RBSN (UniProt Q9H1K0), the log2 fold change is 0.029 (inactive).

Regarding RAPGEF2, A0A2R8YGD3, the log2 fold change is 0.024 (inactive).

In the case of RBBP7 (UniProt Q16576), the log2 fold change was 0.039 (inactive).

S100A11 (UniProt P31949): the log2 fold change is -0.006 (inactive).

Turning to RPN2 (UniProt P04844), the log2 fold change is -0.003 (inactive).

Regarding RXRB isoform 3 (UniProt P28702), the log2 fold change is -0.199 (inactive).
